Results on 21 molecules are retold here after PubChem BioAssay (NCATS).

Molecules are shown by their SMILES. Results filed as inconclusive are left out. A call without a number means that no potency is given here. Calls of active or inactive are those of the source. The call rests on the fitted dose curve; in most records, active means well fitted curve in the direction sought with a large enough effect; inconclusive means small, poorly fitted or top-dose-only effect, or another doubt; inactive means no such curve, though single readings can be large; an effect the other way counts as inactive or inconclusive.

In assay [1] the target is Metallo-beta-lactamase type 2 (Klebsiella pneumoniae) (UniProt C7C422). The assay can be described thus: qHTS to identify inhibitors of the New Delhi Metallo-beta-lactamase (NDM): assay validation screen against the NCATS LOPAC Collection (AID 1794843).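 Further: nitrocefin turnover by NDM-1 measured as 485 nm absorbance at plateau; series mostly up to about 38 µM.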 An outline of the steps: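 NDM-1 at 2 nM final in 50 mM HEPES pH 7.0 with 1 uM ZnSO4 and 0.01% Tween20 was preincubated with library compounds in DMSO. Nitrocefin (50 uM stock) was then added, and absorbance at 485 nm was read at the kinetic plateau.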
Background: Quantitative high-throughput screening tests each substance at several concentrations.

Assay [2] addresses Glutathione peroxidase 1 (Homo sapiens) (UniProt P07203). Put plainly: Primary qHTS Assay for Inhibitors of Recombinant Selenoprotein Glutathione Peroxidase 1 (GPX1) (AID 1845191). Further: nearly all actives have a fitted effect of over 65% in size. In a few lines:
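10 nM GPX1 + cpd, 30 min RT; start w/ 1 mM GSH, 0.5 mM cumene hydroperoxide, 0.5 mM NADPH, 100 nM GR, 0.01% BSA; buffer 50 mM Tris-HCl pH 7.5, 2 mM EDTA, 150 mM NaCl; Fl 340/450, 0 & 15 min.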

Metallo-beta-lactamase type 2 (Klebsiella pneumoniae), sequence (C7C422 whole entry, looked up): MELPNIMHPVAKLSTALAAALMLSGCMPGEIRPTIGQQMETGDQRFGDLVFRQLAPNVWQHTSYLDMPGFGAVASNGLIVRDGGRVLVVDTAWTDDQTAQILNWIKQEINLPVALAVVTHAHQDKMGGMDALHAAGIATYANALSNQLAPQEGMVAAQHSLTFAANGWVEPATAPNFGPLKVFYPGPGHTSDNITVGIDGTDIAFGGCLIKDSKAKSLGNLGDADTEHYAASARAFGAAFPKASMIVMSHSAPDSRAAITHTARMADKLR
Glutathione peroxidase 1 (Homo sapiens), sequence (P07203 whole entry, looked up): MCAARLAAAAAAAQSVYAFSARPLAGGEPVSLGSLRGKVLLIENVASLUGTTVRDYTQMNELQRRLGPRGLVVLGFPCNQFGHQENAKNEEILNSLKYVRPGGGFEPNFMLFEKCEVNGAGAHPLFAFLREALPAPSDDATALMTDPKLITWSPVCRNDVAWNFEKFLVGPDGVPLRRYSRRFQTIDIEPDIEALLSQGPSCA

Turning to `C/C(=C\c1ccc(C(=O)O)cc1)c1ccc2c(c1)C(C)(C)CCC2(C)C`, the Potency entry in assay [1] and in assay [2] was “inactive” each time.
Take `COc1ccccc1N1CCN(CCCNc2c(C)c(=O)n(C)c(=O)n2C)CC1`: the Potency result in assay [1] and in assay [2] was “inactive” throughout.
In the case of `O=c1onc2n1-c1cc(Br)ccc1OC2`, the Potency entry in assay [1] and in assay [2] was “inactive” throughout.
With `Cc1cccc(C(=O)NCN2CCN(c3ccccc3C#N)CC2)c1`, the Potency entry in assay [1] and in assay [2] was “inactive” throughout.
Consider `COc1cc(CNC(=O)CCCCCCC(C)C)ccc1O`, for which the Potency entry in assay [1] and in assay [2] was “inactive” throughout.
`Cn1ccnc1`: the Potency entry in assay [1] and in assay [2] was “inactive” throughout.
Regarding `Cc1ccc2c(c1)C(N1CCN(C)CC1)=Nc1cccnc1N2`, the Potency result in assay [1] and in assay [2] was “inactive” each time.
Consider `N[C@H](C(=O)O)[C@H]1C[C@@H]1C(=O)O`, for which the Potency entry in assay [1] and in assay [2] was “inactive” throughout.
With `CCN(CC)CCOC(=O)c1cc(Cl)c(N)cc1OC`, the Potency entry in assay [1] and in assay [2] was “inactive” in each case.
Regarding `Nc1ccc(-c2ccc3ccccc3n2)cc1`, the Potency entry in assay [1] and in assay [2] was “inactive” each time.
On to `O=C(O)CCC(=O)N1CCCC1C(=O)O` (configuration not stated), for which the Potency result in assay [1] and in assay [2] was “inactive” throughout.
Consider `COc1ccc2c(c1)c(CC(=O)O)c(C)n2C(=O)c1ccccc1`, for which the Potency result in assay [1] and in assay [2] was “inactive” throughout.
Consider `c1ccc2c(c1)CCC[C@H]2Nc1nc2ccccc2[nH]1`, for which the Potency result in assay [1] and in assay [2] was “inactive” throughout.
Regarding `C=CCNc1ncnc2ccc(Br)cc12`, the Potency entry in assay [1] and in assay [2] was “inactive” in each case.
On to `CCCCCCCCCCC(C)(C)C(=O)Nc1c(OC)cc(OC)cc1OC`, for which the Potency entry in assay [1] and in assay [2] was “inactive” in each case.
Turning to `COc1ccc2c(c1)c(CC(=O)O)c(C)n2Cc1ccc(Cl)cc1`, the Potency entry in assay [1] and in assay [2] was “inactive” in each case.
`CNCCNS(=O)(=O)c1cccc2cnccc12`: the Potency result in assay [1] and in assay [2] was “inactive” each time.
For the molecule `CN1CCc2cc(Cl)c(O)cc2[C@@H](c2ccccc2)C1`, the Potency entry in assay [1] and in assay [2] was “inactive” each time.
Take `NC1C=CC=C(C(=O)O)C1` (configuration not stated): the Potency result in assay [1] and in assay [2] was “inactive” in each case.
Turning to `CC1=C(C(=O)O)N2C(=O)[C@@H](NC(=O)C(N)C3=CCC=CC3)[C@H]2SC1` (some centres not stated), the Potency result in assay [1] and in assay [2] was “inactive” throughout.
Turning to `N[C@@H](Cc1ccc(O)c(I)c1)C(=O)O`, the Potency entry in assay [1] and in assay [2] was “inactive” in each case.
